Measured values reported in PubChem BioAssay AID743187 (National Center for Advancing Translational Sciences (NCATS), 2013).
The list shows a part of the results. Inconclusive results are not listed. Calls of active or inactive are those of the source. Calls come from the whole dose curve; as a rule, active = well fitted inhibition curve with a large enough effect; inconclusive = small, poorly fitted or top-dose-only effect; inactive = no such curve, though single readings can be large or run the other way.

target: Peroxisomal multifunctional enzyme type 2 (Homo sapiens) (UniProt P51659); experiment: Extended Characterization of HPGD Inhibitors: Counterscreen Against HSD17b4; settings: purified HSD17B4, estradiol/NAD+, NADH fluorescence; series mostly up to 57.1 µM; activity change, negative = inhibition: at the top concentration
From the text: The central role of HPGD is to inactivate prostaglandins such as prostaglandin E2 (PGE2) or prostaglandin D2 (PGD2). These prostaglandins are involved in a number of processes, including inflammation, differentiation, and cellular signaling, which makes HPGD an important target for pharmacological intervention. The […] enzyme 17b-hydroxysteroid dehydrogenase […] (HSD17b4 catalyzes the NAD+-dependent oxidation of a variety of substrates including acyl-CoAs, androgens and neurosteroids, as well as bile acids. HSD17b4 activity was screened by utilizing an electron donor (estradiol) and NAD+ as an electron acceptor/cofactor. An increase in the fluorescence intensity due to conversion of NAD+ to NADH was used to measure the enzyme activity.. NIH Chemical Genomics Center [NCGC] NIH Molecular Libraries Probe Centers Network [MLPCN] MLPCN Grant: MH084681 Assay Submitter (PI): Structural Genomics Consortium
3 uL of enzyme (final concentration 100 nM) or buffer were dispensed into a 1,536-well solid-bottom black plate (Greiner Bio One, Monroe, NC) followed by pin-tool transfer (23 nL) of compound (final concentration range 324 pM to 57.2 uM) and control (CID-24867619, final concentration range 5.23 nM to 11.4 uM). Samples were incubated (RT, protected from light) for 15 minutes followed by a 1 uL substrate addition of NAD+ and Estradiol (final concentrations of 1 mM and 50 uM, respectively, in 15% DMSO). Plates were centrifuged at 1,000 rpm for 15 seconds, then read immediately on a ViewLux High-throughput CCD imager (Perkin-Elmer) equipped with standard UV fluorescence optics (340 nm excitation, 450 nm emission), incubated for 1 hour (RT, protected from light) followed by a second read. Data were normalized ([…]) against no-enzyme (positive) and enzyme-containing (neutral) wells.

Sequence of Peroxisomal multifunctional enzyme type 2 (Homo sapiens) (P51659 whole entry, looked up): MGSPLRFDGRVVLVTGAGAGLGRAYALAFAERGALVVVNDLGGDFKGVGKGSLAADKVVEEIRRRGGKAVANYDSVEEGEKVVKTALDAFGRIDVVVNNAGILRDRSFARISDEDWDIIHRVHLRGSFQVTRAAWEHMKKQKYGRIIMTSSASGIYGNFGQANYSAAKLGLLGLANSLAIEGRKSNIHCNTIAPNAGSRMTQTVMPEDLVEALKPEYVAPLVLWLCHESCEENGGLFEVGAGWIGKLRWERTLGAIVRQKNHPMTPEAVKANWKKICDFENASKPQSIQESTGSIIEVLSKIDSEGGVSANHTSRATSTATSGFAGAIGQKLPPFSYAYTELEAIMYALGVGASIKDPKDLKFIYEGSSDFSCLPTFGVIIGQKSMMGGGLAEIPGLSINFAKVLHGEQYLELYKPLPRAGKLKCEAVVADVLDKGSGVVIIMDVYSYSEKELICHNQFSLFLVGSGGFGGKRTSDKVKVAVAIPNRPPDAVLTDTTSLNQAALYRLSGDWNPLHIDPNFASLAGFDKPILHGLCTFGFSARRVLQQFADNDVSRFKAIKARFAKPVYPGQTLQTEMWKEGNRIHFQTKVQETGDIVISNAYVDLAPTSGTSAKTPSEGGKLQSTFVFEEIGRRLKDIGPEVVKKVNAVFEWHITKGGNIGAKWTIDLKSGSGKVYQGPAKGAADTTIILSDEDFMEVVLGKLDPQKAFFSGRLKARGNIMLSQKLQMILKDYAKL

Question: Which “activity change, negative = inhibition” value does the source give for COc1ccnc(NC(=S)N2CCN(c3ncc(C(F)(F)F)cc3Cl)CC2)c1 here?
Answer: -22.7% (inactive)

Question: With FC(F)(F)c1cccc(N2CCN(C(=S)Nc3ccncc3)CC2)c1 as the compound, how does the “activity change, negative = inhibition” value read?
Answer: -27.4% (inactive)

Question: With Cc1cc(-c2nnc3n2CCCCC3)c(C)n1-c1cccc(Cl)c1 as the compound, how does the “activity change, negative = inhibition” value read?
Answer: -8.23% (inactive)

Question: How did the “activity change, negative = inhibition” value turn out when COc1cccc(NC(=S)N2CCN(c3ccc(Cl)cc3Cl)CC2)n1 was run?
Answer: -23.8% (inactive)

Question: Which “activity change, negative = inhibition” value does the source give for Cc1cc(C)nc(NC(=S)N2CCN(c3ccc4nonc4c3)CC2)c1 here?
Answer: 0.76% (inactive)

Question: With Cc1cc(C)nc(NC(=S)N2CCN(c3ccc(Cl)cc3C(F)(F)F)CC2)c1 as the compound, how does the Potency read?
Answer: 24.1 µM (active)

Question: How did the “activity change, negative = inhibition” value turn out when COc1cccc(NC(=S)N2CCN(c3ccccc3C(F)(F)F)CC2)n1 was run?
Answer: -11.1% (inactive)

Question: Which “activity change, negative = inhibition” value does the source give for Cc1cc(C)nc(NC(=S)N2CCN(c3cccc(C#N)c3)CC2)c1 here?
Answer: -28.4% (inactive)
